The list is not random: actives were taken first. Their share in the collection is about 1.6%.
PolyA inhibitor = blocks polyadenylation in yeast reporter cells | S. cerevisiae SKY197-pL101 polyadenylation reporter, beta-gal luminescence; efflux-impaired pdr1/pdr3 knockout yeast; score 100 = 6 SD above DMSO | activity score, % at 12 µM | hit rate 0.02% among 300,000 | AID 1875;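 active = lowest replicate activity score at least 50, where 100 means six control SD above control mean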;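 also: yeast exposed to compound for 9 h at 30 °C; higher score means more reporter readthrough which indicates perturbed polyadenylation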
HTR5A inv ctr = HTR5A inverse agonism, opioid heterodimer counter-screen; HTR5A cell line, luminescence; inhibition, % at 9.3 µM; hit rate 0.083% among 340,000; AID 504634; in the data active = inhibition mostly above about 23%, no sharp cut-off; inactive = mostly below about 18%;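 also: 0% = cells with DMSO and 100% = no-cell wells with DMSO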
Target sequence (P47898 whole entry, looked up): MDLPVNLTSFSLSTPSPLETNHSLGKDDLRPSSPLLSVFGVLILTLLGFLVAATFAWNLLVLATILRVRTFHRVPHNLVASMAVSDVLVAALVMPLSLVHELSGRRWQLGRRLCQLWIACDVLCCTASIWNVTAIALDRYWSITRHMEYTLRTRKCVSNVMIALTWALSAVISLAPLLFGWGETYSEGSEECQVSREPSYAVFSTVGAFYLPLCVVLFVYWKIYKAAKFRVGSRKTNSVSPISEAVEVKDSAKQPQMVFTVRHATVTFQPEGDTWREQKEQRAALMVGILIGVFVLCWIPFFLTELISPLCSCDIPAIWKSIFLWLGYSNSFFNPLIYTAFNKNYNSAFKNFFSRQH
HTR5A ag ctr = HTR5A agonism, opioid heterodimer counter-screen. activation, % at 9.3 µM. P47898. HTR5A agonist assay, luminescence, cell-based. hit rate 0.61% among 340,000. AID 504692; in the data active = activation mostly above about 9.5%, no sharp cut-off; inactive = mostly below about 7.6%;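 also: 0% = cells with vehicle only and 100% = reference agonist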
OPRM1-OPRD1 ag = OPRM1-OPRD1 heterodimerization agonism | P35372+P41143 | cells, luminescence | activation, % at 9.3 µM | hit rate 0.3% among 340,000 | AID 504326; in the data active = activation above about 18%;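 also: 0% = vehicle-treated cells and 100% = reference agonist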
MOR-DOR inv ag = inverse agonists of human mu-delta opioid receptor heterodimerization; cell-based MOR-DOR heterodimer luminescence, inverse agonism; inhibition, % at 9.3 µM; hit rate 0.21% among 340,000; in the data active = inhibition above about 22%, passing the limit was not always enough;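 also: 0% = cells with DMSO and 100% = wells without cells with DMSO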
NALP1 yeast inh = blocks the NALP1 inflammasome reconstituted in yeast | S. cerevisiae NALP1/ASC/caspase-1 growth, X-gal OD620, 72 h | hit rate 0.61% among 280,000 | inhibition, % at 10 µM; in the data active = inhibition mostly above about 24%, no sharp cut-off; inactive = mostly below about 32%
An asterisk follows results filed as active; . = no result given.

SMILES	PolyA inhibitor	HTR5A inv ctr	HTR5A ag ctr	OPRM1-OPRD1 ag	MOR-DOR inv ag	NALP1 yeast inh
O=C(COC(=O)C1CCCCC1)Nc1cccc(F)c1	.	12	-3	1	-7	.
C/C(=N\Nc1ncc(Cl)cc1Cl)c1ccccn1	-38	2	-1	-4	23	45*
CCOc1ccc(N/C(N)=N/c2nc(CSc3nnc(C)s3)cc(=O)[nH]2)cc1	7	-9	2	-3	18	39*
CC(=O)Oc1ccc(C(c2ccc(OC(C)=O)cc2)c2ccccn2)cc1	-7	-120	34*	58*	-313	18
Cc1nc2sc(C(=O)OC(C)C)c(N)c2c(C)c1C	-8	-25	8.8*	0	-1	15
Cc1cc(/C(N)=N/OC(=O)Nc2ccc(Cl)cc2)no1	10	.	.	.	.	.
COc1ccc(NC(=O)CN2CC(c3ccccc3)CC2=O)cc1OC (stereo unspecified)	-17	7	-3	-2	9	12
COc1cccc(C2c3c(C)nn(-c4ccc([N+](=O)[O-])cc4)c3N=C3C(=O)Nc4ccccc4N32)c1 (stereo unspecified)	-6	-5	0	0	3	30*
O=C(Nc1ccc2c(c1)CCC2)c1cnc(Cl)c(Cl)c1	-26	-29	11*	9	-47	0
O=c1[nH]c2cc3c(cc2cc1C(c1nnnn1Cc1ccccc1)N1CCN2CCCC2C1)OCCO3 (stereo unspecified)	-8	8	2	-2	14	29*
Cc1ccc(-n2c(C)cc(C(=S)N3CCOCC3)c2C)cc1C	-11	1	0	7	-44	7
N#C/C(=C/c1ccncc1)c1nc2ccccc2c(=O)[nH]1	9	-10	9	-5	27	.
COC(=O)[C@@]1(Cc2ccc(OC)cc2)[C@H]2c3cc(C(=O)N(C)C)n(CCc4ccc(OC)c(Br)c4)c3C[C@H]2CN1C(=O)c1ccccc1	-6	.	.	.	.	18
O=c1oc(-c2cccs2)nc2ccccc12	-26	4	14*	0	1	-3
Cc1ccc(CNC(=O)/C=C/c2ccccc2Cl)cc1	-8	-40	11*	0	-2	2
COc1cc(/C=N/NC(=O)c2cc3c(ccc4ccccc43)o2)cc(OC)c1O	8	-43	11*	9	-48	13
Cn1cccc1Cc1nnc(SCC(=O)NCc2ccccc2Cl)n1-c1ccc(F)cc1	73*	4	-1	-1	5	-15
CC[C@]1(C(=O)OC)[C@H]2C(=O)N(Cc3ccccc3)C(=O)[C@H]2[C@H]2CN=C(SCC3CC3)N21	.	-18	5.3*	-2	9	.
O=C1C(Cc2ccccc2)Nc2ncnc(N3CCN(c4ccccc4)CC3)c2N1Cc1ccc(Br)cc1 (stereo unspecified)	.	59*	-22	-15	68*	.
Cc1ccc2c(c1)C(CCN)C(=O)N2Cc1ccccc1 (stereo unspecified)	-6	57*	-21	-11	65*	26
COc1cc(/C=C2\SC(=S)N(Nc3ncc(C(F)(F)F)cc3Cl)C2=O)ccc1O	-16	41*	-9	-1	6	-3
Clc1ccsc1-c1ccc2ccccc2n1	-28	-8	2	8	-44	44*
Cc1ccccc1OC(C)C(=O)N1CCN(c2ccccn2)CC1 (stereo unspecified)	-15	1	0	-1	6	32*
COc1ccc(C2C(=O)NN=C2C)cc1 (stereo unspecified)	.	18	-5	-3	12	.
CCC(C)NC(=O)C(NS(=O)(=O)c1ccc2c(c1)c(=O)n(C)c(=O)n2C)c1ccccc1 (stereo unspecified)	.	-2	1	-1	7	-15
SMILES	PolyA inhibitor	HTR5A inv ctr	HTR5A ag ctr	OPRM1-OPRD1 ag	MOR-DOR inv ag	NALP1 yeast inh
Cc1ccsc1/C=C(\C#N)C(=O)NCCCN1CCOCC1	6	-27	-5	0	0	16
O=S(=O)(Nc1cc(Cl)ccc1-n1cncn1)c1cc(Br)ccc1Br	.	-9	-1	-1	2	.
O=C(CC12CC3CC(CC(C3)C1)C2)N1CCCC1	-3	-9	1	-3	16	37*
O=C(CCc1ccc(O)cc1)N/N=C/c1coc2ccccc2c1=O	16	.	.	.	.	-2
Cc1cc(-n2c(SCC(=O)NCCC3=CCCCC3)nc3n[nH]c(C)c3c2=N)ccc1Cl	6	-47	31*	29*	-151	21
O=C(Nc1ccc(Cl)c(Cl)c1)Oc1ccc(NC(=O)c2ccco2)cc1	-2	-6	3	0	-1	100*
COc1cc2nc(NCC3CCCO3)n3nc(-c4cccnc4)nc3c2cc1OC (stereo unspecified)	-7	-2	-5	-1	4	37*

From PubChem
